# Source: PubChem BioAssay (National Center for Advancing Translational Sciences (NCATS))
# Shiga toxin inh – Shiga toxin inhibition; Vero cells, Shiga toxin protein synthesis inhibition reporter; inhibition, % at 38.7 µM; 290,000 compounds, 9.2% hits; AID 2315; in the data active = inhibition mostly above about 28%, no sharp cut-off; inactive = mostly below about 43%; note: 0% is about no effect
# Cycloheximide cs – affects cycloheximide protein synthesis inhibition readout, counter-screen | 300,000 compounds, 12% hits | max response, % | cell reporter, cycloheximide protein synthesis inhibition counterscreen; in the data active = max response mostly above about 13%, no sharp cut-off; inactive = mostly below about 14%; note: read at 38.3 µM for the half of the compounds with a filed dose; 0% is about no effect
# NS1 inh – blocks influenza NS1 protein function. Potency, µM (top dose mostly 46.1 µM), for the others: top-dose activity, positive = more growth. 270,000 compounds, 0.4% hits. AID 2326; note: potency is the fitted concentration of half-maximal effect; actives are rising curves; nearly all actives have a fitted effect of over 50% in size
#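 OD600 was taken as the measure of yeast growth restored by compound in an NS1-expressing S. cerevisiae strain. Cells had been washed out of glucose medium and diluted 1:100 into galactose -URA medium, pH 6.0.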
# Pf growth 48h – inhibits P. falciparum growth in the first generation, 48 h; AID 504832; Potency, µM (top dose mostly 28.7 µM), inactives show at the top dose activity change, negative = inhibition, actives largely listed as inhibitors; 310,000 compounds, 5.9% hits; P. falciparum luciferase growth in erythrocytes, 48 h; active = well fitted inhibition curve with a large enough effect; inconclusive = small, poorly fitted or top-dose-only effect, or another doubt; inactive = no such curve, though single readings can be large or run the other way; note: potency is the fitted concentration of half-maximal effect; % is set by controls: 0 for no effect and ±100 for the full control effect
#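 Luciferase-expressing parasites in RBCs, 2% Hct / 0.1% parasitemia final; RPMI 1640 + 0.5% Albumax; 37 C, 5% CO2, one generation; luminescence read-out, lower signal = inhibition.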
# SARS PLpro yeast – SARS-CoV PLP inhibition in yeast; S. cerevisiae expressing SARS-CoV PLpro, growth rescue; Potency, µM (titrated, usually from 32.9 µM), without a hit: top-dose activity, positive = growth rescue, usual class: activators; 330,000 compounds, 0.19% hits; AID 485353; note: potency is the fitted concentration of half-maximal effect; 0% is about no effect; nearly all actives have a fitted effect of over 55% in size
# Pf growth 96h – P. falciparum growth inhibition at 96 hour, primary screen for plastid delayed-death inhibitors; P. falciparum luciferase reporter growth, 96 h; Potency, µM (highest dose often 28.7 µM), for the others: at the top dose activity change, negative = inhibition, usual class: inhibitors; 320,000 compounds, 6.9% hits; active = well fitted inhibition curve with a large enough effect; inconclusive = small, poorly fitted or top-dose-only effect, or another doubt; inactive = no such curve, though single readings can be large or run the other way; note: potency is the fitted concentration of half-maximal effect; % is set by controls: 0 for no effect and ±100 for the full control effect
#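 Luminescence readout: decreased luciferase signal marks inhibited growth of reporter-expressing P. falciparum in infected red cells (2% hematocrit, 0.05% parasitemia final), exposed to compound two generations (96 h, 37 C, 5% CO2).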
# * marks the source's active call; other numbers are inactive results; i = inactive; ? = inconclusive; . = no result given. Rows were chosen to be rich in hits. Some 21% of all compounds tested hit in one or more screens of this group. Unless noted, calls come from the whole dose curve.
SMILES,Shiga toxin inh,Cycloheximide cs,NS1 inh,Pf growth 48h,SARS PLpro yeast,Pf growth 96h
COc1cccc(N2CCN(C(=O)c3ccc4nc(N5CCC(C)CC5)sc4c3)CC2)c1,117*,64*,14%,-16%,0%,1%
CC1CN(C(=O)COC(=O)c2ccc(Cl)c(S(=O)(=O)N3CCCCC3)c2)CC(C)O1 (stereo unspecified),-12,1,.,-5%,-1%,-17%
Cc1nc2ccc(C(=O)N/N=C/c3ccccc3O)cc2[nH]1,84*,44*,-13%,?,1%,?
COc1ccc(-c2nn(-c3ccccc3)cc2C(N)=O)cc1OC,.,6,9%,42%,1%,15µM*
Cc1ccc(-n2ncc3ccccc3c2=O)cc1Cl,114*,38*,9%,285%,1%,306%
CCOC(=O)N1CCN(C(=O)CSCc2ccc(Br)cc2)CC1,2,16,-11%,9%,-1%,-14%
Cc1cc(C)nc(SC/C=C/c2ccccc2)n1,.,23*,-46%,20%,-1%,42%
C[C@H](N)C(=O)N1CCC(C(=O)N[C@@H](Cc2ccccc2)C(=O)Nc2ccc(F)cc2)CC1,-4,2,1%,16%,7%,-5%
CCC(C(=O)OCC(=O)N(CCOC)c1c(N)n(Cc2ccccc2)c(=O)[nH]c1=O)c1ccccc1 (stereo unspecified),-11,-2,10%,-6%,1%,?
CC1=NNC(=O)c2ccccc2O1,-13,-2,3%,15%,1%,12%
CCCCN1CCCC1C(=O)Nc1c(C)cc(C)cc1C (stereo unspecified),.,.,.,-25%,.,2.6µM*
COc1ccc(C(C[N+](=O)[O-])c2c(C)cc3ccccn23)cc1 (stereo unspecified),-2,13,.,10µM*,0%,12µM*
Cc1ccc(CNC(=O)C2CCCN(c3nc4ccccc4o3)C2)cc1 (stereo unspecified),-15,-4,-9%,0%,2%,0%
CCOc1cc(/C=C2\CCC/C(=C\c3cc(Cl)c(O)c(OCC)c3)C2=O)cc(Cl)c1O,60,23*,-7%,?,-17%,3.3µM*
C=CCNc1nc(N)c([N+](=O)[O-])c(N2CCCCCC2)n1,2,-3,-56%,-10%,-1%,-2%
CN(C)S(=O)(=O)c1cc(NC(=O)CN2CCc3ccccc32)ccc1Cl,28,30*,.,?,-1%,-16%
Oc1ccc(C[C@H]2CNCCN2CCc2cc(C(F)(F)F)cc(C(F)(F)F)c2)cc1,.,.,.,9.3µM*,1%,?
Cc1nc2ccc(C(=O)N3c4ccccc4CC3C)cc2s1 (stereo unspecified),1,1,-5%,?,-1%,9%
COC(=O)C(O)(c1ccc(NC(=O)c2cccs2)cc1)C(F)(F)F (stereo unspecified),72*,33*,-2%,75%,0%,74%
O=C(NCCN1CCOCC1)c1ccccc1N1C(=O)[C@@H]2Cc3c([nH]c4ccccc34)C(c3ccccc3)N2C1=O (stereo partly specified),-2,-1,-19%,?,6%,?
N/C(CCS(=O)(=O)c1ccc(Cl)cc1)=N\OC(=O)c1ccc(Cl)cc1,-7,-2,10%,?,0%,?
COc1cccc(Nc2nc(N)nc(C(F)(F)F)n2)c1,59,16,-35%,62%,-2%,55%
COC(=O)c1ccc(-c2nc3ccc(C)cc3o2)cc1,154*,76*,-9%,.,-5%,?
CC(C)(C)c1ccc(C(=O)NC(=S)Nn2cnnc2)cc1,120*,19*,18%,8%,-13%,?
O=C(NN=C1CCCC1)c1ccccc1O,58*,18*,-26%,17%,7%,?
[O-]C1=N/[N+](=C/c2ccccc2Cl)CC1,-8,-2,8%,4%,-3%,15%
CCOc1ccc(/C=C/C(=O)NCc2ccccc2)cc1,30,20*,3%,-27%,-32%,4%
